In article PMC7819943, “Rice protein-binding microarrays: a tool to detect cis-acting elements near promoter regions in rice”:
Whole data set: some 35,000 sequences, median “fluorescence intensity (a.u.)” near 10,000, cut for the highest 2% near 52,000. What follows is part of a selection rich in the highest values, with near analogues and random picks from the rest.

Target: T1, OsWOX13 (Oryza sativa, UniProt Q5QMM3 1-267)
T1 sequence: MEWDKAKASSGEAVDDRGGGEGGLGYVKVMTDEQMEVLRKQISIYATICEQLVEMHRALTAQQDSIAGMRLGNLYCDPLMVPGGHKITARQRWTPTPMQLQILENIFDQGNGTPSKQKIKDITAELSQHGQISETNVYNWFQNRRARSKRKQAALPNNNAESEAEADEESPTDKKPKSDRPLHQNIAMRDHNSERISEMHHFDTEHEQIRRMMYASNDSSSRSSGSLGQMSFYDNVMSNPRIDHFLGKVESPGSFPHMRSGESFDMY
Test: protein-binding microarray (RPBM); PBS, 2% BSA, 51.3 ng/ul salmon testes DNA, 50 uM zinc acetate, 200 nM TF, 25 C, 1 h; high values mean tight binding
Conditions: protein: recombinant; tags: N-terminal polyhistidine and DsRed monomer fusion (pET32a); label: CyDye5-dUTP incorporated in the synthesized complementary strand; 3' TTTTT single-stranded linker to array surface; dsDNA, one strand shown
Summary of the method: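 An Axon 4000B scanner gave the binding signal as per-feature fluorescence intensity in arbitrary units. This followed washing of a custom Agilent array that had been incubated for 1 h at 25 °C with 200 nM protein in PBS, 2% BSA, salmon testes DNA and 50 µM zinc acetate. The proteins were transcription factors fused at the N-terminus to polyhistidine and DsRed, expressed in E. coli BL21-CodonPlus and purified on Ni–NTA.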

Sequence | binding signal
TGTAACTCTCGTATGTAATTGAGTAAAACATGTTGGTGCTCGGAGTCACCTAGTGCAG | 4540 fluorescence intensity (a.u.)
TCCCAATTAAGTCAATCAGTAATAATAAATAATTATGAACCGGAGTCACCTAGTGCAG | 32500 fluorescence intensity (a.u.)
GTAGACTGATCACAATCTTTATTAGAATCGTTTAAGACACCGGAGTCACCTAGTGCAG | 6090 fluorescence intensity (a.u.)
TTGTGAAATGTTGATGAGGCTGATTGAGCGAGAAGCAGTGCGGAGTCACCTAGTGCAG | 20000 fluorescence intensity (a.u.)
TGATTAAAATTGACATTAAAATTATAGTTTTGTGATGACTCGGAGTCACCTAGTGCAG | 19100 fluorescence intensity (a.u.)
TTCTCTAGCCCTAAATATGCCGAAGAATATTCCATGTCTCCGGAGTCACCTAGTGCAG | 64900 fluorescence intensity (a.u.)
TATCGATCGATTGATTGCTATAGCTAGGTCAAATCGATCGCGGAGTCACCTAGTGCAG | 28100 fluorescence intensity (a.u.)
AACTAAACATAATCTTTGAAAAGTTTGATTTTGAACACGGCGGAGTCACCTAGTGCAG | 6770 fluorescence intensity (a.u.)
CAGTTAATTGAGTTGATGGCCACTCCTCTGCTGCTCGTCGCGGAGTCACCTAGTGCAG | 60700 fluorescence intensity (a.u.)
TATAATTATTAATAATTAATTAATTATATATTAATTATTTCGGAGTCACCTAGTGCAG | 26700 fluorescence intensity (a.u.)
TGCTTGTAATTTCTATAAAATTAGCAGTATTTTGATGCTACGGAGTCACCTAGTGCAG | 9240 fluorescence intensity (a.u.)
GCACCGTTGATGAAATTGCCGTTAGAATTTCGATCATCCCCGGAGTCACCTAGTGCAG | 4810 fluorescence intensity (a.u.)
TCGATTGACTGGACGAGGAATAGTAACCCTGCACATTGTGCGGAGTCACCTAGTGCAG | 44100 fluorescence intensity (a.u.)
ATTCGTAACCACTTAATTACCCATTTATCCCCTTCTGATTCGGAGTCACCTAGTGCAG | 10600 fluorescence intensity (a.u.)
CCTTCATTCATTTCCTAATCCCAATCCCACCCTCCATTTCCGGAGTCACCTAGTGCAG | 3570 fluorescence intensity (a.u.)
TTCGATTTAACTGTTCTATTACTGAGGTACTCTTCGATTTCGGAGTCACCTAGTGCAG | 6940 fluorescence intensity (a.u.)
GTGATGATGAATTAATTGCTGAATGGCGAATGCAGTGCAGCGGAGTCACCTAGTGCAG | 58900 fluorescence intensity (a.u.)
CCGGATTTCAGTTATTTCCTAATTGCATTTCTATATGGACCGGAGTCACCTAGTGCAG | 9320 fluorescence intensity (a.u.)
GTTGTATGATTGACACTAGATCGAGAAAAGGTGCGACAAACGGAGTCACCTAGTGCAG | 23500 fluorescence intensity (a.u.)
GTGACATCATAATTTAGATTTAACTTATTCGTGCATATTACGGAGTCACCTAGTGCAG | 9460 fluorescence intensity (a.u.)

Sequence | binding signal
AGTACTGTAGATAATAAAGTAAGTCACGAATAAAATAAATCGGAGTCACCTAGTGCAG | 50900 fluorescence intensity (a.u.)
ATAAAGTGATTTAATTTTAGTTAAAGTTAAACTACTTTAACGGAGTCACCTAGTGCAG | 21100 fluorescence intensity (a.u.)
ATGGTTTGACTTGGATAAACTGGATTCTTAACTCAAACCTCGGAGTCACCTAGTGCAG | 3410 fluorescence intensity (a.u.)
GTTTATTTGGGCCTGATTGGCACAGATGGTAGTGCCATGTCGGAGTCACCTAGTGCAG | 31700 fluorescence intensity (a.u.)
GTAATAATTGATTGGTTCAGAAATTAATCACTAATTGTCCCGGAGTCACCTAGTGCAG | 65000 fluorescence intensity (a.u.)
GATACTAATTATAAATATTAAGTGTAGACTATTAATAAAACGGAGTCACCTAGTGCAG | 6430 fluorescence intensity (a.u.)
TAAGCTAATTTGACCGCTGAAAGTGATGGAAAGCAAGCAACGGAGTCACCTAGTGCAG | 4480 fluorescence intensity (a.u.)
ATATAATAGCTAATCAAACACTAGTCCGAAGACGTAGTATCGGAGTCACCTAGTGCAG | 21700 fluorescence intensity (a.u.)
AATGTTTTAATCACATTGATTAGCAACTAATTAATCTTAGCGGAGTCACCTAGTGCAG | 47100 fluorescence intensity (a.u.)
TCATCTAATTAATTGGCAAGGTGATATGCGTCCCTGAAAACGGAGTCACCTAGTGCAG | 39500 fluorescence intensity (a.u.)
CCCAATTGGTGATTAGATAATCCTGTCACTTTCTTCAAGTCGGAGTCACCTAGTGCAG | 54100 fluorescence intensity (a.u.)
GTCAACTGGAAATTGAAATTCAGCCAAAATTAGTGATCAGCGGAGTCACCTAGTGCAG | 4850 fluorescence intensity (a.u.)
CTGATTAATTGCCAGTAATTTGATTTCAACCTTACGTGTACGGAGTCACCTAGTGCAG | 53000 fluorescence intensity (a.u.)
ATAAAATTAAAGTAAATGTGATACAAACGTGGCATGTTTGCGGAGTCACCTAGTGCAG | 8490 fluorescence intensity (a.u.)
TGATGATTTGATTTGATTTGATTCAATCTCCAAATCGATCCGGAGTCACCTAGTGCAG | 65100 fluorescence intensity (a.u.)
TCGTAAATTTAAATCCATAGATTTAAGGAATACTTAGGCTCGGAGTCACCTAGTGCAG | 25900 fluorescence intensity (a.u.)
AGGTTGATTAACTGTTTCATGAATTTGGTATGTTTGCAGTCGGAGTCACCTAGTGCAG | 53300 fluorescence intensity (a.u.)
TTGTATAAATTGGCTATTAGATTGGCTATAGATTAATTGGCGGAGTCACCTAGTGCAG | 58900 fluorescence intensity (a.u.)
AGAGACAGCGAATCAATTAGCCAATGCTAATAATTTATAACGGAGTCACCTAGTGCAG | 8160 fluorescence intensity (a.u.)
CTAGATGATTGGCTATCATCACCTGTTCACAATCTTATGTCGGAGTCACCTAGTGCAG | 61900 fluorescence intensity (a.u.)

Sequence | binding signal
ACATATATAAGTTGATTGATTTGTTATTATAGACGACGAGCGGAGTCACCTAGTGCAG | 55400 fluorescence intensity (a.u.)
CTTTAATTGGTGCTTGTTAAACCTCTTAGTGCTTGTTAAACGGAGTCACCTAGTGCAG | 29200 fluorescence intensity (a.u.)
GGGAAGACGAGATTGAGTGGATCAAAAGCCCTAAACCAATCGGAGTCACCTAGTGCAG | 8660 fluorescence intensity (a.u.)
CAAAACTGTCATTTTGTATGATTTCTCTCTCATCAATTGGCGGAGTCACCTAGTGCAG | 17500 fluorescence intensity (a.u.)
ATTAGGTGTTTCCAGTTAATTAAAGTCATGTAGTACGGATCGGAGTCACCTAGTGCAG | 3680 fluorescence intensity (a.u.)
ATGATGATTGTTAGTGGATGATGATGTGTCATCTTGTTAACGGAGTCACCTAGTGCAG | 38400 fluorescence intensity (a.u.)
TACACTAATTAATTAAGCATTAATCGTGGGAAGAGTAACGCGGAGTCACCTAGTGCAG | 47000 fluorescence intensity (a.u.)
TTCGCTTTGATGGACGGCTCAGATCGGCTCCTAATCCATCCGGAGTCACCTAGTGCAG | 3310 fluorescence intensity (a.u.)
ACTCACGCGCAATTAGCTGGTTTTGATGGGTCAGGAGGAACGGAGTCACCTAGTGCAG | 5020 fluorescence intensity (a.u.)
ACCCAGGCTTTGATTGCGATGATAAACCGAGCTCGCAGCACGGAGTCACCTAGTGCAG | 13800 fluorescence intensity (a.u.)
TCTAAATTTAACTTGCATCACATTAGTTCTGGAAAGAGCACGGAGTCACCTAGTGCAG | 12200 fluorescence intensity (a.u.)
GTGCCATTAATTTTGACTACTACTTGTGTGTCCTATCAAACGGAGTCACCTAGTGCAG | 7280 fluorescence intensity (a.u.)
GTAGCAATCAAATATGGGCCGGTCAATTGTTCGCGGTAGACGGAGTCACCTAGTGCAG | 4130 fluorescence intensity (a.u.)
AATCAATCAATTAGTTAGAGATCAAGTTATTAGTGTCCAACGGAGTCACCTAGTGCAG | 31100 fluorescence intensity (a.u.)
CAATAAATTTGAATAGCAATTGGTATATGTCATATCTGGTCGGAGTCACCTAGTGCAG | 14900 fluorescence intensity (a.u.)
GTAGATAGATGGCACATTGGCAGTGATGGCTGTGTACAGTCGGAGTCACCTAGTGCAG | 8260 fluorescence intensity (a.u.)
AAGGATTAGATATGATTCAATCTTTTGGTTCAAAGTTCTTCGGAGTCACCTAGTGCAG | 6590 fluorescence intensity (a.u.)
TTAATTAGACTGACATGTGGGGTCCGCGTGGGTCCCACCACGGAGTCACCTAGTGCAG | 20200 fluorescence intensity (a.u.)
CAAACAGTCAATTAGGCCTAAACAAGTTGCTACGAGCTAGCGGAGTCACCTAGTGCAG | 33200 fluorescence intensity (a.u.)
